Screening data as filed in PubChem BioAssay.
hgDAF12 agonist: activates the H. glycines DAF-12 receptor ligand-binding domain. HEK293 GAL4-hgDAF12 UAS-luciferase reporter, agonist luminescence; normalized to butyrate control. activation, % at 6.8 µM. hit rate 1.8% among 370,000. AID 687014;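 active means activation above a cutoff set at the mean of all screened compounds plus 3 SD, cut at about 10% in these data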;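 further: 0% = DMSO wells and 100% = sodium butyrate wells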
DAX1 inh-1: inhibits human nuclear receptor DAX1; P51843; hit rate 0.99% among 340,000; inhibition, % at 6.75 µM; AID 504766; HEK293 Gal4-DAX1 luciferase reporter, luminescence;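 active means inhibition above the mean over all tested compounds plus 3 SD, cut at about 4.2% in these data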;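 further: 0% = DAX1-transfected cells with DMSO and 100% = empty-vector control cells with DMSO; inhibition shows as a rise in luminescence from relieved DAX1 repression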
Target sequence (P51843 207-470 limits assumed): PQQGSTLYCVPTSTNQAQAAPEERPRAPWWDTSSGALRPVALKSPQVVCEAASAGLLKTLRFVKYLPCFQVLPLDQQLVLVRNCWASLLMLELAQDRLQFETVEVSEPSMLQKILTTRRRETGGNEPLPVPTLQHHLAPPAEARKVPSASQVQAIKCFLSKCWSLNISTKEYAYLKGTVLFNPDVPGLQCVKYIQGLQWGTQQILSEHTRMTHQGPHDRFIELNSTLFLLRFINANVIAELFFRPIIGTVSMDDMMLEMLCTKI
ssDAF-12 act: activators of S. stercoralis DAF-12 nuclear receptor; activation, % at 6.8 µM; HEK293 ssDAF-12/GRIP1 lit1-tk-luc reporter, luminescence; % of 3 µM dafachronic acid response; hit rate 1% among 370,000; AID 652126;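 active means activation above the mean over all tested compounds plus 3 SD, cut at about 0.9% in these data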;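 further: 0% = DMSO-only wells and 100% = 3 µM delta7-dafachronic acid wells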
DAX1 inh-2: DAX1 (NR0B1) inhibition, primary screen. inhibition, % at 6.8 µM. hit rate 1.1% among 370,000. HEK293T StAR-luciferase reporter, SF-1/DAX-1 repression relief;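 active means inhibition above the mean over all tested compounds plus 3 SD, cut at about 3.6% in these data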;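 further: 0% = DAX-1 cells with DMSO and 100% = cells lacking DAX-1 with DMSO; higher inhibition means more luminescence from relief of DAX-1 repression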
hcDAF12 agonist: activators of H. contortus DAF-12 nuclear receptor; HEK293 hcDAF-12 lit1-tk-luc reporter, luminescence; 0% DMSO, 100% Δ7-dafachronic acid; hit rate 1.4% among 370,000; activation, % at 6.8 µM; AID 652067;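 active means activation above the mean of all tested compounds plus 3 SD, cut at about 5.5% in these data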;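 further: 100% = response to 3 µM Δ7-dafachronic acid high control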
* = called active by the depositor; . = not tested or not shown. Compounds with a hit are over-represented: about 4.1% of the library has one in this group of screens.

SMILES | hgDAF12 agonist | DAX1 inh-1 | ssDAF-12 act | DAX1 inh-2 | hcDAF12 agonist
Cc1ccc(/C=C/C(=O)c2ccc(C)cc2)cc1 | 3 | -1 | -1 | 0 | -1
O=C(O)c1cccc(NC(=O)c2cccc(S(=O)(=O)N3CCc4ccccc43)c2)c1 | -2 | 4.6* | -1 | -1 | -2
COc1cccc(N(C)C(=O)[C@@H](C2CC2)[C@@H](O)c2ccc3ccccc3c2)c1 | 2 | . | -1 | -2 | -1
NC(=O)c1sc2nc(-c3ccccc3)c3c(c2c1N)CCCC3 | -4 | 0 | -2 | -2 | -2
O=C(Nc1cccnc1)c1ccc2ccccc2c1O | 9 | 4.3* | 1 | 1 | 2
CC(C)CCn1c(CN2CCN(c3cccc(Cl)c3)CC2)nc2c1c(=O)n(C)c(=O)n2C | 13* | 0 | 0 | 2 | 3
O=C(Nc1ccc(F)cc1F)C1(c2cccs2)CCOCC1 | 0 | 4.5* | 0 | -1 | -1
Cc1ccccc1/C=N/Nc1ncnc2nc[nH]c12 | 1 | 1 | -1 | 0 | 0
CCN(CCN1CCCC1)C(=O)c1cc(COc2ccccc2SC)on1 | 1 | 1 | -1 | 0 | 3
COCCCNC(=O)CSc1nnc(-c2ccncc2)n1-c1ccc(OC)cc1 | 1 | . | -2 | 0 | -2
O=C1CCCCCN1Cc1nnc(SCc2nc3ccccc3s2)n1-c1ccccn1 | 9 | 2 | 1.9* | 2 | 5.7*
CCOC(=O)C1=C(C(=O)OCC)C2N(Cc3ccc(Br)cc3)c3ccccc3[C@@]23C[C@@H](C(=O)OC)N(S(=O)(=O)c2cccs2)C3=N1 (stereo not given in full) | 0 | . | -1 | -1 | -2
N/C(=N\OC(=O)c1cccc(Cl)c1)c1cccnc1 | 11* | 2 | 0 | 1 | 5
c1coc(-c2cc3nc(NCc4ccc5c(c4)OCO5)ccn3n2)c1 | 4 | . | -1 | 0 | 1
Cn1c(=O)cc(SCC(=O)N2CCN(C3CCCCC3)CC2)c2ccccc21 | 0 | 7.3* | -1 | 2 | 0
O=C(Nc1ccc(F)cc1)C(c1cc2ccccc2o1)N1CCN(c2cccc(C(F)(F)F)n2)CC1 (stereo not given) | -1 | . | 2.3* | 1 | 1
CC(COc1ccc(Cl)cc1)CN1CCC(C(O)(c2ccccc2)c2ccccc2)CC1 (stereo not given) | 2 | . | -2 | -1 | 1
CC1CCC(NC(=O)CCNC(=O)c2ccc(Br)cc2)CC1 (stereo not given) | 10 | 1 | 0 | 4.3* | 2
O=C(Nc1nnc(S(=O)(=O)Cc2ccc(F)cc2)s1)c1ccccc1F | -1 | -1 | 1.3* | 0 | -3
Cc1ccc(NC(=O)Cc2nnc(SCC(=O)NC3CCCC3)n2C)cc1 | -1 | 0 | -1 | 0 | 6.3*
N#CC1=C(N)n2c(s/c(=C\c3ccco3)c2=O)=C(C#N)C1c1ccco1 (stereo not given) | 0 | 1 | 1.6* | 0 | 3
CCSc1nc(=S)n(Cc2ccccc2)c(C)c1C(C)=O | -1 | -1 | -1 | 0 | -1
CCOC(=O)Cn1nc(-c2ccccc2)c2cnc3ccc(C)cc3c21 | 1 | 1 | 1 | 0 | 6.3*
O=C(Nc1ccc(NC(=O)C2CC2)cc1)c1ccco1 | 11* | 0 | 0 | 1 | 2
O=C(CSc1nc2ccccc2c(=O)[nH]1)Nc1ccc(C(=O)O)cc1 | 1 | 1 | -1 | 1 | -1
SMILES | hgDAF12 agonist | DAX1 inh-1 | ssDAF-12 act | DAX1 inh-2 | hcDAF12 agonist
O=C1CCC(=O)N(O)CCCCCNC(=O)CCC(=O)N(O)CCCCNC(=O)CCC(=O)N(O)CCCCCN1 | 3 | 5.3* | 0 | 0 | -1
Clc1nc2ccccc2cc1-c1nnn(-c2ccccc2Br)n1 | 1 | 1 | 0 | 0 | 3
CCc1ccc(-c2nc(SCC(=O)NC3CCS(=O)(=O)C3)n[nH]2)cc1 (stereo not given) | 0 | 3 | 0 | 3.6* | 1
CCOc1cc(C(=O)NCCOC)cc(OCC)c1OCC | 2 | 0 | 1.5* | 0 | 2
O=C(NN=C1CCCC1)c1ccc(Cl)cc1 | 2 | 0 | -1 | 0 | 2
CCCCn1c(CN2CCOCC2)nc2c1c(=O)n(C)c(=O)n2C | 11* | 0 | -1 | 0 | 0
Cc1cnc(C(=O)Nc2ccc(F)cc2)cn1 | 8 | 2 | -1 | 2 | 1
CCn1c(C)nc2cc(NC(=O)Nc3cccc(C(C)=O)c3)ccc21 | 12* | 1 | 0 | 0 | 1
COc1ccc(C(=O)CC(=O)c2ccccc2O)cc1 | 11* | 2 | 0 | 2 | 5
CCOC(=O)c1sc(Nc2nc(C)cc(OC)n2)nc1C | -1 | 4.5* | -1 | 0 | 5
O=C(c1ccccc1C(F)(F)F)N1CCN(S(=O)(=O)c2ccccc2)CC1 | -1 | 7.5* | -1 | 1 | -1
O=C(CSc1nnc(NC(=O)c2ccccc2Cl)s1)NC1CC1 | 7 | 2 | 0 | 1 | 5.6*
COC(=O)CSc1nc2cc(C)cc(C)c2cc1C#N | 6 | -1 | -1 | 0 | 1
CC1CN(S(=O)(=O)c2ccc(C(=O)Nc3ccc(S(=O)(=O)Nc4nccs4)cc3)cc2)CC(C)O1 (stereo not given) | -2 | 3 | -1 | 2 | 1
COc1ccc2nc(N/C(N)=N/S(C)(=O)=O)nc(C)c2c1 | 1 | 4.6* | 0 | 0 | -1
c1ccc(-c2ccc(-c3nc(-c4ccccn4)no3)cc2)cc1 | -12 | -5 | -3 | -1 | -5
Cc1c(C(=O)OCC(=O)NC(C)c2ccccc2)oc2ccccc12 (stereo not given) | 1 | 1 | 1 | 2 | 5.7*
CCCc1cc(=O)oc2cc(OCC(=O)N3CCC(C(N)=O)CC3)ccc12 | 0 | 6.3* | -1 | -1 | 0
O=C(NCC(=O)N1CCN(c2ccccc2)CC1)c1ccc(Cl)cc1 | -3 | 4.9* | -1 | 0 | -2
O=C(COC(=O)c1c[nH]c2ccccc12)Nc1ccccc1 | 2 | 2 | -1 | 0 | 1
Cc1nc(NC(=O)c2ccccc2)nc2cc3c(cc12)OCO3 | 12* | 1 | 1 | 2 | 2
O=[N+]([O-])c1ccc2nc(N3CCCC3)sc2c1 | 7 | 1 | 0 | 0 | 3
COc1ccc(-c2c(C(=O)c3ccccc3)[nH]c(N)c2C(=O)NCCc2c[nH]c3ccccc23)cc1 | 12* | . | 0 | 0 | 0
O=S1(=O)c2c(cccc2N2CCC[C@@H]2CO)O[C@@H]2CCN1C2 | 0 | . | 0 | 0 | 1
O=C(N[C@H](C(=O)N1CCC[C@H]1C(=O)NCc1ccccc1)c1ccccc1)c1ccc(Cl)cc1Cl | -1 | . | -1 | 0 | -1
COC(=O)[C@]12C[C@H](CC(=O)NCCCCc3ccccc3)C(=O)N(Cc3ccccc3)C1=C[C@H](COCc1ccccc1)O[C@@H]2C | 0 | . | -1 | -1 | -3
CC1CC(C)CN(C(=O)c2ccc3ccccc3c2)C1 (stereo not given) | -1 | -1 | -1 | -1 | 0
Cc1ccc(CNC(=O)OC(C)(C)C)c(/C=C/S(=O)(=O)NC2CCCC2)c1 | 1 | . | -1 | -1 | 0
N/C(=N\OC(=O)c1cc([N+](=O)[O-])ccc1Cl)c1ccccn1 | -1 | 4 | -1 | -1 | -1
